CHX counter = counter-screen hit for Shiga toxin inhibitors, cycloheximide; 300,000 tested, 12% active; AID 2314; max response, %; cell reporter, cycloheximide protein synthesis inhibition counterscreen; in the data active = max response mostly above about 13%, no sharp cut-off; inactive = mostly below about 14%; note: read at 38.3 µM for the half of the compounds with a filed dose; 0% is about no effect
Shiga inhibitor = inhibitors of Shiga toxin in Vero cells; 290,000 tested, 9.2% active; AID 2315; Vero cells, Shiga toxin protein synthesis inhibition reporter; inhibition, % at 38.7 µM; in the data active = inhibition mostly above about 28%, no sharp cut-off; inactive = mostly below about 43%; note: 0% is about no effect
Pf growth 48h = P. falciparum growth inhibition at 48 hours (one generation); AID 504832; Potency, µM (highest dose often 28.7 µM), for inactives: top-dose activity change, negative = inhibition, usual class: inhibitors; P. falciparum luciferase growth in erythrocytes, 48 h; 310,000 tested, 5.9% active; note: potency is the fitted concentration of half-maximal effect; % is set by controls: 0 for no effect and ±100 for the full control effect
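A one-generation exposure of luciferase-tagged malaria parasites in RPMI 1640/Albumax erythrocyte culture, 37 C and 5% CO2. Inhibition is inferred from decreased luminescence after adding detection reagent.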
Pf growth 96h = inhibits malaria parasite growth, 96 h; P. falciparum luciferase reporter growth, 96 h; Potency, µM (titrated, usually from 28.7 µM), for inactives: at the highest dose activity change, negative = inhibition, usual class: inhibitors; 320,000 tested, 6.9% active; AID 504834; note: potency is the fitted concentration of half-maximal effect; % is set by controls: 0 for no effect and ±100 for the full control effect
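Parasite growth measured via integrated firefly luciferase reporter in P. falciparum. Infected erythrocytes at 2% hematocrit, 0.05% parasitemia final were treated 96 hours at 37 C under 5% CO2, and luminescence was read.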
An asterisk follows results filed as active; i = inactive; ? = inconclusive; / = no result shown; [ ] = remark or other dose. Sampled rows, rich in hits. Any-hit rate of the full collection: about 21%. Unless noted, calls come from the whole dose curve; as a rule, active = well fitted inhibition curve with a large enough effect; inconclusive = small, poorly fitted or top-dose-only effect, or another doubt; inactive = no such curve, though single readings can be large or run the other way.

SMILES	CHX counter	Shiga inhibitor	Pf growth 48h	Pf growth 96h
CCCN(CCC)CCN1C(=O)C2C(C(=O)Nc3cccc(SC)c3)C3C=CC2(O3)C1C(=O)NC1CCCCC1 (configuration not stated)	-4	-6	3.7µM*	-28%
COc1ccc(C(=O)Nc2cccnc2)cc1	26	64	96%	/
CNC[C@@H](Cc1ccccc1)NC[C@@H](CC1CCCCC1)NCCCc1ccccc1	-10	-15	?	?
N/C(CCS(=O)(=O)c1ccc(Cl)cc1)=N\OC(=O)c1ccc(Cl)cc1	-2	-7	?	?
CCOCCn1c(SCc2ccc(F)cc2)nc2c1c(=O)[nH]c(=O)n2C	0	-16	/	?
Cc1ccc(Cn2c(Sc3ncccn3)nc3c2c(=O)[nH]c(=O)n3C)cc1	-1	-11	-9%	-8%[5.75 µM]
O=C(NCCCSc1ccccc1)c1cnc(Cl)c(Cl)c1	-8	22	13%	20%
Cc1c(C(=O)N2CCN(S(C)(=O)=O)CC2)oc2ccccc12	9.2*	17	13%	?
CC(=O)Nc1ccc(/C=C/c2nc3ccccc3o2)cc1	54*	101*	/	129%
O=C(CNC1CCCCC1)Nc1cccc(C(F)(F)F)c1	-1	-11	-23%	9.3µM*
COc1ccc(CNC(=O)C(OC(=O)c2ccco2)c2ccc(F)cc2)cc1 (configuration not stated)	-2	18	16%	-24%
CS(=O)(=O)N(CC(=O)Nc1ccccc1C(=O)N1CCOCC1)c1cccc(F)c1	-3	2	0%	2.6µM*
CCc1ccc(-c2nn(-c3cc(Cl)ccc3[N+](=O)[O-])c(=O)c3ccccc23)cc1	-4	-9	?	9.3µM*
COc1cc(C(=O)NC(=S)Nc2ccc(Cl)cn2)cc(OC)c1OC	1	1	23%	0%
COC(=O)c1ccc(CSc2nc3c(c(=O)n2-c2ccc(Br)cc2)SCC3)o1	-4	-13	/	9.3µM*
O=Cc1ccc(O)c2ncccc12	14	34	6.6µM*	?
C/C(=N\Nc1nc(N)cc(Cl)n1)c1ccc(Cl)c(Cl)c1	6	26	?	-22%
Cc1ccsc1/C=C1/C(=O)NN(c2ccccc2)C1=O	40*	82*	2%	-13%
COc1cc(/C=N/NC(=O)c2ccc(-c3ccccc3)cc2)cc(OC)c1OC	14	10	?	17µM*
COc1ccc2oc(C(=O)OCC(=O)N(C)c3c(N)n(Cc4ccccc4)c(=O)[nH]c3=O)c(C)c2c1	/	/	?	12%
C[C@@H](C(=O)Nc1nc2ccccc2s1)N1C(=O)C2CC=CCC2C1=O (some centres not stated)	17	22	10%	33%
CCCCCCCC(O)CC(CC1CCCCC1)C(=O)NN (configuration not stated)	0	-8	?	?
CC(=O)Nc1ccc(C(=O)NNC(=O)c2ccc(Cl)cc2)cc1	-2	8	49%	7%
COc1ccc(NC(=O)CSCC(=O)Nc2nnc(C)s2)cc1	/	/	-9%	-1%
O=[N+]([O-])c1ccc(N/N=C/c2cn(-c3ccccc3)nc2-c2ccccc2)cc1	10	31*	13µM*	4.7µM*
SMILES	CHX counter	Shiga inhibitor	Pf growth 48h	Pf growth 96h
COc1cccc(Oc2nnnn2-c2ccccc2)c1	33*	146	140%	?
COc1ccc(-c2nc(NC(=O)C3CC(=O)N(c4ccc5c(c4)OCCO5)C3)sc2C)cc1 (configuration not stated)	28*	41	31%	?
CC1CN(c2oc(-c3ccco3)nc2S(=O)(=O)c2ccccc2)CC(C)O1 (configuration not stated)	-3	21	6%	5%
COc1cccc(C(=O)OCC(=O)c2ccc(Br)s2)c1	53*	88*	25%	?
O=C1c2ccccc2C2(c3ccc(F)cc3)NCCN12 (configuration not stated)	-5	-12	-14%	7%
COC(=O)c1cccc(N(C(=O)c2cnccn2)C(C(=O)NC2CCCCC2)c2cn(C)nc2C)c1 (configuration not stated)	9	40	-24%	6%
COc1ccc(C(=O)COC(=O)c2cc(C)no2)c(OC)c1	/	/	-14%	0%
C=C1C(=O)OC(CCCCCCCC)C1C(=O)O (configuration not stated)	-4	-9	/	/
COc1ccc(NC(C)(C)c2nnnn2-c2c(C)cccc2C)cc1	-2	1	-5%	-13%
C/C(CC(=O)Nc1ccc(Br)cc1)=N\NC(=O)c1cccc(O)c1	44*	69*	?	?
COC(=O)Nc1c(-c2ccccc2)nc2ccccn12	5	31	8%	/
Cc1ccc(C)c(N2N=C(C(=O)Nc3ccccc3N3CCCC3)CCC2=O)c1	6	13	?	?
CCOc1ccc(/C=C2\CCC(C3CCCC3)C2=O)cc1 (configuration not stated)	22*	21	145%	4%
O=C(CN(C(=O)c1ccc(Cl)cc1)C1CCCCC1)Nc1ccc(Cl)c([N+](=O)[O-])c1	10	9	?	9.3µM*
O=C(O)c1ccc(N=Nc2c(O)[nH]c3cc(Cl)ccc23)cc1	36*	67*	?	4.7µM*
Cn1c(SCc2ccccc2F)nc2cccnc21	28*	117*	84%	6%
O=C(c1cccs1)N1N=C(c2ccccc2)CC1c1ccccc1 (configuration not stated)	1	-5	?	2.6µM*
Cc1cccc(C(=O)Nc2nc(C)c(C(=O)Nc3ccc4c(c3)CCC4)s2)c1	17*	14	174%	131%
CCOc1ccc(/C=C/C2=Cc3c(sc(NC(=O)CSc4n[nH]c(N)n4)c3C#N)C(C)(C)C2)cc1	1	-8	10µM*	8.3µM*
CCN(CC)S(=O)(=O)c1cccc(NC(=O)c2cc3ccccc3o2)c1	22	55*	?	?
CCN(C(=O)c1cnc(NC(C)C)cc1C(F)(F)F)c1ccc(Cl)cc1Cl	-1	-6	2.9µM*	12µM*
CC(C)C(=O)Nc1cccc(C(=O)Nc2nncs2)c1	1	21	5%	15%
O=C(NC(=S)Nc1cc([N+](=O)[O-])ccc1O)C1CC1	18	21	?	?
COC(=O)C(Cc1ccc(O)cc1)NC(=O)C1CCN(S(=O)(=O)c2ccc(C)cc2)CC1 (configuration not stated)	-2	1	0%	5%
Cc1ccc(S(=O)(=O)/N=C2\C=C(Nc3cccc(C(=O)O)c3)C(=O)c3ccccc32)cc1	6	35	4.7µM*	-9%
SMILES	CHX counter	Shiga inhibitor	Pf growth 48h	Pf growth 96h
Oc1[nH]c2ccccc2c1N=Nc1c(F)c(F)c(Cl)c(F)c1F	0	1	11%	?
CCOc1ccc(NC(=S)NNC(=O)c2cc(Br)ccc2Cl)cc1	9	-3	-8%	-33%[5.75 µM]
CC(C)(Oc1ccc(Cl)cc1)C(=O)N1CCN(c2ccccn2)CC1	-4	-12	15µM*	/
CCc1ccc(OC(=O)c2ccn(CC)n2)cc1	40*	150*	5%	?
O=C(NCCOc1ccc(F)cc1)C1CCC(=O)N(CC2CCCCC2)C1 (configuration not stated)	7	15	?	?
O=c1cc(-c2cc(O)c(O)c([C@@H]3O[C@H](CO)[C@@H](O)[C@H](O)[C@H]3O)c2)oc2cc(O[C@@H]3O[C@H](CO)[C@@H](O)[C@H](O)[C@H]3O)cc(O)c12	8	-7	/	/
COc1ccc(NC2=Nc3ccccc3N3C2=Nc2c(c(C)nn2-c2ccc(C)cc2)C3c2cccnc2)cc1 (configuration not stated)	5	-13	/	2.1µM*
O=C(NCC(=O)N(Cc1cccs1)C(C(=O)NC1CCCCC1)c1ccco1)c1ccco1 (configuration not stated)	3	13	2%	?

Compound activity: PubChem, National Center for Advancing Translational Sciences (NCATS)
